Measured values: PubChem BioAssay (NCI)
This is part of a sample that, as a whole, favours compounds with a hit. Of some 83,000 tested, about 20% had one in any assay.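 In brief: 96-well plates, 48 h treatment, single concentration, percent growth endpoint.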 Values without a mark were called inactive. Active and inactive are the calls of the source. Rule for the calls: active = growth percent below 10; inactive = the rest.

Columns and labels:
Assay in all cases: NCI-60 one-dose screen, 48 h (100 = growth as untreated, 0 = no growth, -100 = all killed)
Conditions in all cases: 10 µM
NCI-H23 lung = tested on: NCI-H23 lung
NCI-H226 lung = tested on: NCI-H226 lung
NCI-H322M lung = tested on: NCI-H322M lung
HOP-62 NSCLC = tested on: HOP-62 NSCLC
NCI-H460 lung = tested on: NCI-H460 lung
NCI-H522 lung = tested on: NCI-H522 lung
A549/ATCC NSCLC = tested on: A549/ATCC NSCLC
786-0 renal = tested on: 786-0 renal
COLO 205 colon = tested on: COLO 205 colon
DU-145 prostate = tested on: DU-145 prostate
K-562 leukemia = tested on: K-562 leukemia
MALME-3M melanoma = tested on: MALME-3M melanoma
MDA-MB-231 breast = tested on: MDA-MB-231 breast
RXF 393 renal = tested on: RXF 393 renal
SF-268 CNS = tested on: SF-268 CNS
SF-295 CNS = tested on: SF-295 CNS
SF-539 CNS = tested on: SF-539 CNS
UACC-257 melanoma = tested on: UACC-257 melanoma
M14 melanoma = tested on: M14 melanoma
HCT-15 colon = tested on: HCT-15 colon

SMILES | growth (NCI-H23 lung) | growth (NCI-H226 lung) | growth (NCI-H322M lung) | growth (HOP-62 NSCLC) | growth (NCI-H460 lung) | growth (NCI-H522 lung) | growth (A549/ATCC NSCLC) | growth (786-0 renal) | growth (COLO 205 colon) | growth (DU-145 prostate) | growth (K-562 leukemia) | growth (MALME-3M melanoma) | growth (MDA-MB-231 breast) | growth (RXF 393 renal) | growth (SF-268 CNS) | growth (SF-295 CNS) | growth (SF-539 CNS) | growth (UACC-257 melanoma) | growth (M14 melanoma) | growth (HCT-15 colon)
O=C(Nc1ccccc1)Nc1cccc(-n2cc(-c3ccncc3)c(-c3ccc(O)c(Cl)c3)n2)c1 | 74.2% | 93.8% | 43.3% | 77.7% | 25.2% | 51.4% | 35.5% | 38.5% | 111% | 71.1% | 24.4% | 20.2% | 15.6% | 47% | 71.7% | -21.7% (active) | 0.346% (active) | 10.3% | 31.8% | 24.7%
N#CSCC1CC(O)(c2ccccc2)CC(c2ccc(Cl)cc2)O1 (stereo not given) | 35.6% | 89.3% | 52.4% | 75.1% | 37.2% | 4.64% (active) | 68.5% | 37% | 59.2% | 33% | 44.8% | 7.26% (active) | 60.8% | 9.83% (active) | 34.6% | 46.6% | 58.8% | 87.8% | 9.35% (active) | 58.8%
CCC(=O)N1C/C(=C/c2ccc(Cl)cc2)C(=O)/C(=C/c2ccc(Cl)cc2)C1 | -25.6% (active) | -53.9% (active) | -16.6% (active) | -53% (active) | -13.8% (active) | -58.7% (active) | -26.7% (active) | -69% (active) | -76.5% (active) | -41.6% (active) | 1.74% (active) | -66.2% (active) | -22% (active) | -94% (active) | -30.4% (active) | -35.8% (active) | -64.7% (active) | -40.3% (active) | -61.9% (active) | 0.422% (active)
COc1ccc(OC)c(NC(=O)c2sc3nc4c(cc3c2N)C(=O)CCC4)c1 | 78.5% | 88.6% | 75.9% | 94% | 37.4% | 60.6% | 39% | 95.4% | 34.1% | 113% | 61.7% | 86.4% | 86.9% | 85.4% | 110% | 80.9% | 97.3% | 93.5% | 93.9% | 80.6%
CCCCOc1ccc(NC(=O)Nc2nnc(C)s2)cc1 | 96.8% | 101% | 103% | 102% | 102% | -36.8% (active) | 41.4% | 93.5% | 120% | 120% | 83.8% | 118% | 90.7% | 110% | 109% | 87.4% | 95.3% | 22.5% | 91.4% | 99.5%
COc1cc(CNCCCCCCN2C(=O)c3cccc4cccc(c34)C2=O)ccc1O | 84% | 96.4% | 67.3% | 70.3% | 78.1% | 60.9% | 64.3% | 58.3% | 45.8% | 80.9% | 35.3% | 36.3% | 81.5% | 52% | 88.7% | 69% | 85.3% | 89.4% | 78.2% | 74.7%
CN(C)C=Nc1cc(Cl)ccc1Cl | 101% | 96.3% | 104% | 99.9% | 116% | 97.2% | 92.1% | 111% | 109% | 117% | 110% | 118% | 103% | 112% | 112% | 97% | 111% | 90.2% | 107% | 103%
CNc1ccc(CSc2ccc(C)cc2)cc1 | 91.2% | 32.8% | 88.9% | 90.4% | 80.8% | 4.69% (active) | 42.4% | 31.6% | 86.4% | 90.8% | 119% | 94.4% | 33.4% | 64.2% | 69.6% | 103% | 56.3% | 93% | 84.7% | 89.2%
